Test results from PubChem BioAssay AID1159580 (chemical genetic matrix, 2015).
Values joined by “and” are separate entries in the source; they are usually repeats but may differ in a detail not shown here. Identical values can stand only once. Out of some 5,500 compounds screened, about 2,000 (36%) were called active. Another 18% or so got no clear call; they are omitted. Cut-off read from the data, not from the text of the source: active = normalized growth mostly below about 0.91 (no sharp cut-off); inconclusive = no clear call, values can overlap the other calls; inactive = mostly above about 0.92. Some of the results follow.

Experiment: chemical genetic growth profiling, strain panel (AID 1159580);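 note: tested at 20 µM; growth read once vehicle control cultures reached saturation at 30 °C; 1 = growth at the plate median or of vehicle wells; lower values mean less growth of the strain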
Conditions: S. cerevisiae deletion strains, growth OD

Measured: normalized growth

CO[C@@]1(NC(=O)Cc2cccs2)C(=O)N2C(C(=O)O)=C(COC(N)=O)CS[C@@H]21
inactive: locus YAL013W, strain DEP1, active compounds read low 1 | locus YAL021C, strain ccr4, active compounds read low 0.939 | locus YAL026C, strain drs2, active compounds read low 0.969 | locus YAL030W, strain snc1, active compounds read low 0.982 | locus YBL061C, strain skt5, active compounds read low 0.97 | locus YBR009C, strain hhf1, active compounds read low 1.02 | locus YBR021W, strain FUR4, active compounds read low 1.01 | locus YBR023C, strain chs3, active compounds read low 0.971 | locus YBR171W, strain sec66, active compounds read low 0.968 | locus YBR229C, strain ROT2, active compounds read low 1.01 | locus YBR231C, strain swc5, active compounds read low 1.03 | locus YBR279W, strain paf1, active compounds read low 0.972 | locus YCL011C, strain gbp2, active compounds read low 0.976 | locus YCL016C, strain dcc1, active compounds read low 0.955 | locus YCL029C, strain bik1, active compounds read low 0.995 | locus YCL069W, strain vba3, active compounds read low 0.989 | locus YCR088W, strain abp1, active compounds read low 0.975 | locus YDL005C, strain med2, active compounds read low 0.981 | locus YDL035C, strain GPR1, active compounds read low 1.01 | locus YDL040C, strain nat1, active compounds read low 0.981 | locus YDL074C, strain BRE1, active compounds read low 1.02 | locus YDL101C, strain DUN1, active compounds read low 1.01 | locus YDL134C, strain PPH21, active compounds read low 1 | locus YDL185W, strain tfp1, active compounds read low 0.994 | locus YDL192W, strain arf1, active compounds read low 1 | locus YDR001C, strain nth1, active compounds read low 0.971 | locus YDR069C, strain doa4, active compounds read low 0.963 | locus YDR101C, strain arx1, active compounds read low 0.984 | locus YDR137W, strain rgp1, active compounds read low 0.94 | locus YDR150W, strain NUM1, active compounds read low 1.01 | locus YDR159W, strain sac3, active compounds read low 0.943 | locus YDR162C, strain NBP2, active compounds read low 1 | locus YDR195W, strain ref2 0.98 | locus YDR297W, strain sur2, active compounds read low 0.998 | locus YDR318W, strain mcm21, active compounds read low 0.992 | locus YDR334W, strain swr1, active compounds read low 0.97 | locus YDR335W, strain msn5, active compounds read low 0.955 | locus YDR388W, active compounds read low 0.99 | locus YDR392W, strain spt3, active compounds read low 0.838 | locus YDR502C, strain sam2, active compounds read low 0.991 | locus YEL003W, strain gim4, active compounds read low 0.983 | locus YEL037C, strain rad23, active compounds read low 0.97 | locus YEL061C, strain CIN8 (second series), active compounds read low 0.976 | locus YEL061C, strain CIN8, active compounds read low 1.01 | locus YER015W, strain faa2, active compounds read low 0.99 | locus YER016W, strain bim1, active compounds read low 0.949 | locus YER110C, active compounds read low 0.997 | locus YER111C, strain swi4, active compounds read low 0.96 | locus YER155C, strain BEM2 (second series), active compounds read low 0.977 | locus YER155C, strain BEM2, active compounds read low 1 | locus YER167W, strain BCK2, active compounds read low 1 | locus YFR010W, strain ubp6, active compounds read low 1.01 | locus YGL078C, strain dbp3, active compounds read low 0.986 | locus YGL086W, strain mad1, active compounds read low 0.987 | locus YGL167C, strain pmr1, active compounds read low 0.978 | locus YGL173C, strain kem1, active compounds read low 0.987 | locus YGL227W, strain vid30, active compounds read low 0.98 | locus YGL240W, strain doc1, active compounds read low 1 | locus YGL248W, strain PDE1, active compounds read low 1.01 | locus YGL253W, strain hxk2, active compounds read low 0.978 | locus YGR078C, strain PAC10, active compounds read low 1.01 | locus YGR135W, strain pre9, active compounds read low 0.989 | locus YGR252W, strain gcn5, active compounds read low 0.982 | locus YHR013C, strain ard1, active compounds read low 0.935 | locus YHR027C, strain rpn1, active compounds read low 1.01 | locus YHR030C, strain SLT2, active compounds read low 1.01 and 1.08 | locus YHR079C, strain IRE1 (second series), active compounds read low 0.995 | locus YHR079C, strain IRE1, active compounds read low 1.08 | locus YHR094C, strain hxt1, active compounds read low 0.984 | locus YHR129C, strain ARP1, active compounds read low 1 | locus YHR142W, strain chs7, active compounds read low 0.936 | locus YHR200W, strain rpn10, active compounds read low 0.994 | locus YIL066C, strain RNR3, active compounds read low 1.01 | locus YIL073C, strain SPO22, active compounds read low 1.01 | locus YIL125W, strain kgd1, active compounds read low 0.995 | locus YIR030C, strain dcg1, active compounds read low 0.996 | locus YJL092W, strain hpr5, active compounds read low 0.989 | locus YJL095W, strain BCK1 (second series), active compounds read low 0.967 | locus YJL095W, strain BCK1, active compounds read low 1.01 and 1.06 | locus YJL115W, strain asf1, active compounds read low 0.969 | locus YJL129C, strain trk1, active compounds read low 0.914 | locus YJL134W, strain LCB3, active compounds read low 1.01 | locus YJL154C, strain vps35, active compounds read low 0.973 | locus YJL164C, strain tpk1, active compounds read low 0.98 | locus YJL166W, strain qcr8, active compounds read low 0.987 | locus YJL168C, strain set2, active compounds read low 0.992 | locus YJL187C, strain SWE1 (second series), active compounds read low 1.01 | locus YJR043C, strain POL32, active compounds read low 0.986
